# Laboratory results taken from PubChem BioAssay (NCI).
# Compounds without any hit were thinned out: in the full panel of roughly 83,000, 20% have a hit.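 96-well plates, one dose, 48 hours. Percent growth reported; active if below 10.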 Unmarked numbers belong to inactive results. Active and inactive are the calls of the source.
# Assays:
# Experiment in all cases: NCI-60 one-dose screen, 48 h (100 = growth as untreated, 0 = no growth, -100 = all killed)
# Details in all cases: 10 µM unless noted
# SR leukemia = tested on: SR leukemia
# RPMI-8226 leukemia = tested on: RPMI-8226 leukemia
# OVCAR-5 ovarian = tested on: OVCAR-5 ovarian
# OVCAR-4 ovarian = tested on: OVCAR-4 ovarian
# SK-OV-3 ovarian = tested on: SK-OV-3 ovarian
# IGROV1 ovarian = tested on: IGROV1 ovarian
# OVCAR-3 ovarian = tested on: OVCAR-3 ovarian
# HS 578T breast = tested on: HS 578T breast
# NCI/ADR-RES ovarian = tested on: NCI/ADR-RES ovarian
# T-47D breast = tested on: T-47D breast
# BT-549 breast = tested on: BT-549 breast
# MDA-MB-435 melanoma = tested on: MDA-MB-435 melanoma
# SW-620 colon = tested on: SW-620 colon
# MCF7 breast = tested on: MCF7 breast
# HCT-116 colon = tested on: HCT-116 colon
# HCC-2998 colon = tested on: HCC-2998 colon
# KM12 colon = tested on: KM12 colon
# OVCAR-8 ovarian = tested on: OVCAR-8 ovarian
SMILES,growth (SR leukemia),growth (RPMI-8226 leukemia),growth (OVCAR-5 ovarian) [%],growth (OVCAR-4 ovarian) [%],growth (SK-OV-3 ovarian),growth (IGROV1 ovarian) [%],growth (OVCAR-3 ovarian),growth (HS 578T breast),growth (NCI/ADR-RES ovarian),growth (T-47D breast),growth (BT-549 breast) [%],growth (MDA-MB-435 melanoma),growth (SW-620 colon),growth (MCF7 breast),growth (HCT-116 colon),growth (HCC-2998 colon),growth (KM12 colon),growth (OVCAR-8 ovarian) [%]
C[C@H](CCC(=O)NCc1ccc(C(=O)Nc2ccccc2N)cc1)[C@H]1CC[C@H]2[C@@H]3[C@@H](O)C[C@@H]4C[C@H](O)CC[C@]4(C)[C@H]3CC[C@]12C,63.4%,5.86% (active),67.8,65.3,73.7%,51,64.3%,69.6%,99.4%,48%,54.1,60.2%,56%,45.7%,31.2%,89.5%,64%,–
N#Cc1ccccc1Cn1c2nc(=N)c3ccccc3c-2nc2ccccc21,–,77.2%,78.6,29.8,79.2%,49.6,-5.06% (active),97.8%,71.1%,66.8%,88,70%,54.6%,34.7%,46.9%,60.2%,60.7%,66.4
COc1cccc(C(=O)Nc2cccc(C#Cc3cccc4[nH]nc(N)c34)c2)c1,–,39.2%,–,67.8,86.7%,59.9,–,66.4%,45.5%,38%,121,1.93% (active),34%,30.7%,33.1%,45.9%,12.6%,50.4
COc1ccc([C@H]2c3[nH]c4ccccc4c3C[C@H]3C(=O)N(C4CCN(Cc5c(Cl)cccc5Cl)CC4)CC(=O)N23)c(OC)c1,85%,–,96.7,97.2,117%,78.9,103%,88.4%,90.5%,83.6%,119,102%,95.4%,84.3%,92.6%,113%,96.8%,97.5
NS(=O)(=O)c1ccc(Nc2nc(SCc3ccccc3)nc3ccccc23)cc1,33.6%,–,–,58,91.3%,90.9,84.7%,62.2%,102%,24.8%,66.7,76.8%,61%,54.3%,53.2%,83%,27.8%,60.6
COc1ccc(/C(N)=N/C(N)=N/c2nc3ccccc3s2)cc1,13.4%,–,103,76.5,99.6%,49.8,96%,81.3%,35%,80.4%,–,20.3%,65.4%,71.2%,79.6%,91.9%,-11.5% (active),97.3
CCNC(=O)N1CCc2cc(OC)c(OCCc3ccc(OC)cc3)cc2C1c1ccc([N+](=O)[O-])cc1C (stereo not given),8.11% (active),–,40.4,54,51.4%,24.9,–,0.838% (active),12.2%,53%,20.1,14.5%,23.8%,18.4%,8.8% (active),14.5%,18.6%,29.1
Cc1cccc(/C=C/C(=O)Nc2ncc(Cc3cccc(C)c3)s2)c1,6.46% (active),–,40.6,45.6,30%,32.5,–,14.2%,18.3%,32.7%,66.6,-70.2% (active),16.8%,15.1%,23.1%,34.8%,6.43% (active),24.3
CCCn1cnc2c(c1=N)C(c1ccc(F)cc1)c1sc3c(C)cccc3c1O2 (stereo not given),8.4% (active),–,42.4,35.8,41.1%,25.2,-12.6% (active),13.7%,-11.8% (active),38.3%,–,-58% (active),16.4%,18.4%,16.7%,57.3%,24.9%,40.2
Cc1occc1-c1nc2s/c(=C/c3ccc(-c4cc(C(F)(F)F)ccc4Cl)o3)c(=O)n2n1,101%,–,105,102,110%,103,–,98.1%,109%,92.7%,108,101%,101%,90%,102%,106%,99.9%,103
CC(=O)Nc1cccc(Nc2nc(N[C@@H](C)c3ccccc3)c3ccccc3n2)c1,-43.4% (active),–,18.6,17.5,53.6%,18.4,13%,1.68% (active),-0.0139% (active),58.4%,–,-48.9% (active),20.4%,8.63% (active),6.47% (active),-6.49% (active),22.9%,39
CN1CCN(c2nc(-c3csc(-c4ccccc4)n3)cc3ccccc23)CC1,-20.7% (active),–,59.4,72.7,81.8%,26.2,–,60.6%,65.8%,-23.3% (active),96.2,7.31% (active),-19.1% (active),9.31% (active),2.27% (active),-84.7% (active),18.7%,62.4
COc1ccc(OC)c(-c2nc(SCC(=O)c3ccc(Br)cc3)nc(Nc3ccc(S(N)(=O)=O)cc3)c2C#N)c1,13.9%,–,73.3,57.3,79.9%,54.7,–,13.4%,74.4%,71.1%,49.4,-18.6% (active),36%,28.9%,15.4%,70.9%,20.9%,62.8
Clc1nc2ccccc2nc1-c1nnc(C2CCCCC2)o1,–,95.4%,–,98,102%,101,–,92.8%,107%,86%,138,99.1%,97.2%,37.4%,101%,104%,94.1%,101
O=S(=O)(Nc1ccc2c(c1)OCO2)c1ccc(-c2cnc(C3CC3)o2)cc1,26.6%,–,–,36.3,62.1%,40.6,7.46% (active),45.5%,16.6%,31.7%,42.1,0.417% (active),21.2%,22.3%,19.9%,73.5%,23.1%,46.8
CC(C)(O)c1cncc(-c2ccc3ncnc(NCc4ccccc4)c3c2)c1,92.2%,–,62.5,77.3,110%,34.2,83.8%,73.2%,103%,64.2%,–,92.3%,98.9%,58.5%,97.8%,92.8%,101%,102
COc1cc2nc(Cl)nc(Nc3cccc(C4=Nc5c(N)nc(N)nc5NC(c5ccc(F)cc5)C4)c3)c2cc1OC (stereo not given),–,-3.6% (active),107,96.6,117%,80.8,61%,86.1%,80%,63.7%,78.1,77.2%,12.7%,-5.06% (active),-41.7% (active),22.9%,34.1%,51.6
c1cn2c(ccc3nc(-c4cn[nH]c4)c4c(c32)CCCC4)n1,–,80.7%,99.4,77.9,-10.1% (active),45.3,–,31.5%,77.3%,45.4%,53.1,34.9%,61.2%,60.9%,48.7%,87.2%,74.9%,57.1
